{
  "source": "PubChem BioAssay (EPA / NIEHS)",
  "note": "Values joined by “and” are separate entries in the source; they are usually repeats but may differ in a detail not shown here. Equal values may be shown once. Inconclusive results are not listed. The source holds several records for some structures; these can differ, active in one and inactive in another. Active and inactive are the calls of the source. The calls were made as follows: active = hit-call score of the fitted dose curve at least 0.9, where 1 is the maximum; inconclusive = response in the unintended direction; inactive = score below 0.9.",
  "data": [
    {"test_system": "zebrafish Estrogen Receptor (ER2b), gene 317733", "assay": "ATG_zfER2b_XSP2: Attagene TRANS-FACTORIAL Multi-Species (XSP2) HepG2 Assay for zebrafish Estrogen Receptor (ER2b) (AID 2283823);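 also: fitted upward as reporter gain over DMSO so potency reflects activation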", "method": "ATG_XSP2_multi-species_TRANS is a cell-based, multiplexed assay created by modifying the existing Attagene TRANS-FACTORIAL system to include a panel of nuclear receptors from some or all the following species: human (Homo sapiens), mouse (Mus musculus), frog (Xenopus laevis), zebrafish (Danio rerio), chicken (Gallus gallus), and turtle (Chrysemys picta). The ECOTOX-FACTORIAL format uses HepG2, a human liver cell line, with measurements taken at 24 hours after chemical dosing in a 24-well plate. Xsp2 included 3 nM 6-alpha-fluorotestosterone and 1.5 nM norgestrel to stimulate the androgen receptor.ATG_zfER2b_XSP2 is one of 29 assay components measured or calculated from the ATG_XSP2_multi-species_TRANS assay. It is designed to make measurements of mRNA induction, a form of inducible reporter, as detected with fluorescence intensity signals by Reverse transcription polymerase chain reaction (RT-PCR) and Capillary electrophoresis technology.The assay endpoint ATG_zfER2b_XSP2 was analyzed in the positive analysis fitting direction relative to DMSO as the negative control and baseline of activity. Using a type of inducible reporter, measures of mRNA for gain-of-signal activity can be used to understand the reporter gene at the transcription factor-level as they relate to the gene ER. Furthermore, this assay endpoint can be referred to as a primary readout, because this assay has produced multiple assay endpoints where this one serves a reporter gene function. To generalize the intended target to other relatable targets, this assay endpoint is annotated to the nuclear receptor intended target family, where the subfamily is steroidal.\nHuman liver HepG2 cells are transiently transfected with multiple reporter transcription units (MRTUs) in 6-well plates using FuGene 6 reagent (Roche; 3 ml FuGene/1 mg DNA). The MRTU constructs are regulated by a cis-regulating element (promoter). […] A major difference between the CIS and TRANS system is that in CIS activities of endogenous TFs are measured, whereas the TRANS assay evaluates changes in activities of exogenous, chimeric NR-Gal4 proteins. […] At the end of 24 hour incubation, total RNA was isolated using TriZol reagent (Invitrogen). The isolated RNA is then reverse-transcribed using oligo(dT) primer and Mo-MLV reverse transcriptase (Invitrogen) with DNAse I (Ambion) treatment for 30 min. The one-tenth of the produced cDNA was amplified by PCR using Taq DNA polymerase (Invitrogen) and two reporter sequence-specific primers. The PCR products were fluorescently labeled by primer extension with 6-arboxyfluorescein (6-FAM) 5'-labeled reporter sequence-specific primer (2 min at 95 C, 20 s at 68 C and 10 min at 72 C) and these products were digested with 5U of HpaI (New England Biolabs) for 2h at 37 C. The fragments were purified using Qiaquick PCR columns (Qiagen), analyzed on an ABI 3130xL genetic analyzer (Applied Biosystems) with peak positions identified by using a set of X-rhodamine (ROX)-labeled MapMarker1000 molecular weight standards (BioVentures). The raw capillary electrophoresis data was processed using Attagraph software (Attagene).", "values": [
      {"smiles": "C=CCOC(Cn1ccnc1)c1ccc(Cl)cc1Cl", "note": "(stereo unspecified)", "outcome": "inactive"},
      {"smiles": "CCCCC(CC)COC(=O)c1ccccc1C(=O)O", "note": "(stereo unspecified)", "AC50": "48.9 µM (active)"},
      {"smiles": "CC(=O)S[C@@H]1CC2=CC(=O)CC[C@]2(C)[C@H]2CC[C@@]3(C)[C@@H](CC[C@@]34CCC(=O)O4)[C@H]12", "AC50": "74 µM (active)"},
      {"smiles": "CSC(=O)c1cccc2nnsc12", "AC50": "152 µM (active) and 121 µM (active)"},
      {"smiles": "CN(C)C(=O)Nc1ccc(Cl)c(Cl)c1", "AC50": "130 µM (active) and 65.2 µM (active)"},
      {"smiles": "O=C(c1ccc(O)cc1O)c1ccc(O)cc1O", "AC50": "2.47 µM (active)"},
      {"smiles": "CC1(C)C(C=C(Cl)Cl)C1C(=O)OCc1cccc(Oc2ccccc2)c1", "note": "(stereo unspecified)", "AC50": "100 µM (active)"},
      {"smiles": "C#C[C@]1(O)CC[C@H]2[C@@H]3CCC4=CC(=O)CC[C@@H]4[C@H]3CC[C@@]21CC", "outcome": "inactive", "AC50": "0.651 µM (active)"},
      {"smiles": "Oc1ccc(C(c2ccc(O)cc2)C(Cl)(Cl)Cl)cc1", "AC50": "0.524 µM (active)"},
      {"smiles": "CC(C)(c1ccc(O)cc1)c1ccc(O)cc1", "AC50": "2.08 µM (active)"},
      {"smiles": "CC(C)CCCCCCc1ccc(O)cc1", "AC50": "1.44 µM (active)"},
      {"smiles": "CCCCC(CC)CN1C(=O)C2C3C=CC(C3)C2C1=O", "note": "(stereo unspecified)", "AC50": "51.4 µM (active)"},
      {"smiles": "N[C@@H](Cc1cc(I)c(Oc2ccc(O)c(I)c2)c(I)c1)C(=O)O", "AC50": "4.9 µM (active)", "outcome": "inactive"},
      {"smiles": "CCN(Cc1c(F)cccc1Cl)c1c([N+](=O)[O-])cc(C(F)(F)F)cc1[N+](=O)[O-]", "AC50": "10.2 µM (active) and 4.04 µM (active)"}
    ]}
  ]
}
